Compound activity: PubChem BioAssay, National Center for Advancing Translational Sciences (NCATS)
Rows were chosen to be rich in hits. Some 19% of all compounds tested hit in one or more screens of this group.
HepG2 viability = qHTS for Inhibitors of TGF-b: Cytotox Counterscreen | AID 588856, 2011 | HepG2 CAGA-GFP viability, ATP luminescence, 18 h | hit rate 0.76% among 410,000 | Potency, µM (series often up to 46.1 µM), for inactives: at the top dose activity change, negative = cytotoxicity, usual class: cytotoxic; note: potency is the fitted concentration of half-maximal effect
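HepG2 CAGA-GFP cells (1000/well, DMEM with 1% FBS) received compound, then TGF-beta at 500 pg/mL final, and were incubated 18 hours at 37 degrees C. Viability was read by CellTiter-Glo luminescence. Media-only wells were set as complete cell-killing and DMSO as no toxicity.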
DT40 TDP1 no CPT = qHTS for Inhibitors of human tyrosyl-DNA phosphodiesterase 1 (TDP1): qHTS in cells in absence of CPT | DT40 Tdp1-/- hTDP1 cells, no CPT, ATP luminescence, 48 h | Potency, µM (doses to about 46.2 µM), for inactives: at the top dose activity change, negative = growth inhibition, actives largely listed as inhibitors | hit rate 15% among 420,000 | AID 686978, 2013; note: potency is the fitted concentration of half-maximal effect; % is set by controls: 0 for no effect and ±100 for the full control effect; nearly all actives have a fitted effect of over 55% in size
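Stably hTDP1-transfected Tdp1-null chicken DT40 cells were treated with library compounds minus camptothecin and grown for at least 48 hr at 37 °C, after which cellular ATP was quantified by luminescence.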
IL-1B inflam inh = qHTS for Inhibitors of Inflammasome Signaling: IL-1-beta AlphaLISA Primary Screen; THP-1 LPS/ATP IL-1B secretion, AlphaLISA, 16 h; active compounds read low; activity change, % at 57.5 µM; hit rate 4.7% among 360,000; AID 743279, 2014; in the data active = activity change below about -50%; inconclusive = mostly about -30% to -49%; note: % is set by controls: 0 for no effect and ±100 for the full control effect
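Secreted IL-1B measured by AlphaLISA bead assay after 16 h compound exposure of THP-1 cells; compounds (final up to 57.5 uM) added 1 h before LPS (250 ng/mL) and ATP (1.25 mM) stimulation; lower signal means less secretion.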
TGFb SMAD3 inh = qHTS for Inhibitors of TGF-b | HepG2 CAGA-GFP TGF-b/SMAD3 reporter, GFP fluorescence, 18 h; TGF-beta stimulated, 500 pg/mL final | Potency, µM (series often up to 46.1 µM), for the others: at the top dose activity, negative = inhibition, most hits filed as inhibitors | hit rate 1.2% among 410,000 | AID 588855, 2011; note: potency is the fitted concentration of half-maximal effect; % is set by controls: 0 for no effect and ±100 for the full control effect; nearly all actives have a fitted effect of over 65% in size
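TGF-beta reporter screen: HEPG2 CAGA-GFP, 1% FBS, 500 pg/mL TGF-beta final, 18 h; per-cell GFP summed per well; curves fitted and categorized by class.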
DT40 TDP1 CPT = qHTS for Inhibitors of human tyrosyl-DNA phosphodiesterase 1 (TDP1): qHTS in cells in presence of CPT; hit rate 12% among 420,000; Potency, µM (titrated, usually from 46.2 µM), without a hit: at the highest dose activity change, negative = growth inhibition, most hits filed as inhibitors; chicken DT40 Tdp1-/-;hTDP1 cells + 20 nM CPT, ATP luminescence, 48 h; note: potency is the fitted concentration of half-maximal effect; % is set by controls: 0 for no effect and ±100 for the full control effect; nearly all actives have a fitted effect of over 55% in size
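Cell growth measured by CellTiter-Glo luminescence after a minimum 48 h, 37 C compound exposure with 20 nM CPT in Tdp1-knockout DT40 cells stably expressing hTDP1, seeded 400/well; qHTS titration format.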
TDP1 block = qHTS Assay for Inhibitors of Tyrosyl-DNA Phosphodiesterase (TDP1); Tyrosyl-DNA phosphodiesterase 1 (Homo sapiens), Q9NUW8; recombinant TDP1, AlphaScreen DNA substrate cleavage; Potency, µM (top dose mostly 130 µM), inactives show at the highest dose activity change, negative = inhibition, hits mostly inhibitors; hit rate 0.28% among 350,000; AID 485290, 2010; note: potency is the fitted concentration of half-maximal effect; % is set by controls: 0 for no effect and ±100 for the full control effect; nearly all actives have a fitted effect of over 40% in size
Target sequence (Q9NUW8 whole entry, looked up): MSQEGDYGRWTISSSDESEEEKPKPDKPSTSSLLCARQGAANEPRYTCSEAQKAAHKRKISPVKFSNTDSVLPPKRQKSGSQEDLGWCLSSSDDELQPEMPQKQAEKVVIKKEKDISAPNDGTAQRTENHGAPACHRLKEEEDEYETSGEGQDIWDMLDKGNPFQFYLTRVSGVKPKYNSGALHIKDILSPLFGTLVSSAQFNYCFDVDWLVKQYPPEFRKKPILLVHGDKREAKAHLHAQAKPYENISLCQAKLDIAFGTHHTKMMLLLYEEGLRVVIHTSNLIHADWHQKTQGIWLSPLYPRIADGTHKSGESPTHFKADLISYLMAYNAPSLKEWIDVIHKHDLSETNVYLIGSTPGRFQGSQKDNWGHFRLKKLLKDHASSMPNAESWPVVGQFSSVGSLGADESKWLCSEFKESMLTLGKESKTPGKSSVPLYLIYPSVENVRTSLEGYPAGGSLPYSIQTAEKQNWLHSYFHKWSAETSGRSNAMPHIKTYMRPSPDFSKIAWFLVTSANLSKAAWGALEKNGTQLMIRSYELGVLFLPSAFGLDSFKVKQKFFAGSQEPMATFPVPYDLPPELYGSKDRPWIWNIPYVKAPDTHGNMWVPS
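Recombinant human Tdp1 (E. coli-expressed, 1 nM final) preincubated with compounds 15 min at room temperature, then 5'-biotin/3'-phosphotyrosine-FITC DNA substrate (15 nM final) added for 5 min. AlphaScreen beads (10 ug/ml final) added 10 min; cleavage lowers signal.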
* marks the source's active call; other numbers are inactive results; ? = inconclusive; nt = no result given; [ ] = dose if it differs, or a comment. Unless noted, calls come from the whole dose curve; as a rule, active = well fitted curve in the direction sought with a large enough effect; inconclusive = small, poorly fitted or top-dose-only effect, or another doubt; inactive = no such curve, though single readings can be large; an effect the other way counts as inactive or inconclusive.

SMILES	HepG2 viability	DT40 TDP1 no CPT	IL-1B inflam inh	TGFb SMAD3 inh	DT40 TDP1 CPT	TDP1 block
CCCC(=O)OC1CC(C)N(C(=O)c2ccccc2)c2ccc(C)cc21 (configuration not stated)	-0.9%	23.1µM*	2.6	-2.2%	?	-5.5%
COC(=O)c1c(NC(=O)c2cc3nc(-c4ccc(Br)cc4)cc(C(F)(F)F)n3n2)sc2c1CCCC2	-9.0%	?	nt	5.6%	?	-1.5%
COc1cc2c(cc1OC)C(c1ccc3c(c1)OCO3)C1=C(CC(C)(C)CC1=O)N2 (configuration not stated)	3.5%	?	-54.4*	-0.9%	?	3.1%
Cc1ccc(CCNC(=O)CCCn2nc(C)c3c(C)n(-c4ccccc4)nc3c2=O)cc1	-16.1%	20.6µM*	nt	-15.4%	20.6µM*	5.6%
CC1=Cc2ccccc2C(C#N)N1C(=O)c1ccccc1 (configuration not stated)	-6.8%	18.4µM*	22.7	-14.4%	20.6µM*	4.5%
O/N=C/c1cn(-c2ccccc2)nc1-c1ccc2c(c1)OCCO2	-33.5%	-10.3%	-88.4*	2.5%	-10.8%	2.0%
OC(c1ccc2c(c1)CN(Cc1ccc3nsnc3c1)CCO2)C1CCCCC1 (configuration not stated)	nt	-4.0%	nt	nt	5.2%	nt
Cc1ccc2nc(SCC(=O)NCc3ccc4c(c3)OCO4)nc(=O)n2c1	2.2%	10.3%	-8.2	?	-2.1%	-6.1%
O=C(c1ccc(COc2ccccc2Cl)o1)N1CCN(c2ccccc2)CC1	-8.2%	29.1µM*	22.6	0.7%	?	6.1%
O=C(Nc1cccc(C(F)(F)F)c1)Nc1ccc2snnc2c1	-56.8%	5.17µM*	nt	7.08µM*	3.66µM*	-2.5%
Cc1c(C)n(CCc2ccccc2)c2ncnc(NCCO)c12	1.1%	?	-21.8	2.7%	?	nt
CCCNC(=O)Cn1nc([N+](=O)[O-])c([N+](=O)[O-])c1C	10.7%	-18.4%	-6.5	-1.2%	-9.9%	1.4%
O=C(O)c1cccc(NC(=S)NC(=O)c2ccc3ccccc3c2)c1	-4.4%	21.2%	43.2	-1.2%	1.3%	7.0%
O=C(Nc1ccc2c(c1)OCCO2)C(c1ccnc2ccccc12)n1c(=O)c(-c2ccco2)nc2ccccc21 (configuration not stated)	nt	14.6µM*	4.8	nt	7.31µM*	nt
COc1ccc(NC(=O)CCS(=O)(=O)c2cc3c4c(c2)CCN4C(=O)CC3)cc1OC	-1.5%	-4.0%	nt	?	-15.7%	2.6%
COc1ccc(NC(=O)Nc2ccc3c(c2)C(=O)N([C@H](C)CO)C[C@H](C)[C@@H](CN(C)C(=O)NC(C)C)O3)cc1	4.9%	-14.6%	20.7	6.7%	3.5%	1.5%
Cc1cc(C)n2nc(SCC(=O)N3CCN(c4ccccc4)CC3)nc2n1	22.6%	-5.2%	19.4	7.1%	0.0%	1.8%
COC(=O)c1cccc2c1-c1ccccc1/C2=N/O	-36.0%	13µM*	-22.5	2.1%	16.4µM*	11.9%
CC(C)Oc1cccc(C(=O)C2CCCN(C(=O)c3ccnn3C)C2)c1 (configuration not stated)	-16.7%	20.6µM*	6.9	3.9%	?	-2.6%
COc1ccc(CCNC(=O)c2ccnc(C(C)(C)C)c2)cc1OC	-40.6%	?	17.2	-21.6%	4.0%	nt
COc1ccc(OC)c(NC(=O)COCc2cc(-c3ccco3)on2)c1	-3.4%	?	nt	0.0%	?	2.5%
OCc1cn(-c2ccccc2)nc1-c1ccc2c(c1)OCCO2	-26.3%	23.1µM*	-22.6	0.2%	?	-6.8%
COc1ccc(C(=O)Nc2ccc(Cl)c(S(=O)(=O)N3CCOCC3)c2)cc1	-3.3%	?	-75.0*	-10.6%	?	-0.6%
CC(=O)Oc1ccc(C2C3=C(CC(C)(C)CC3=O)Nc3cc4c(cc32)OCCO4)cc1 (configuration not stated)	-6.0%	5.9%	?	1.4%	-0.9%	5.8%
COc1ccc(-c2nc3cc(C)ccc3cc2CN(C(=O)c2ccco2)C2CC2)cc1OC	nt	?	nt	nt	-6.5%[9.04 µM]	nt
SMILES	HepG2 viability	DT40 TDP1 no CPT	IL-1B inflam inh	TGFb SMAD3 inh	DT40 TDP1 CPT	TDP1 block
CCN(CC)CCNc1nc(C(F)(F)F)nc2c1nnn2Cc1ccccc1	-13.3%	?	-60.2*	-3.7%	-20.2%	4.2%
CC1=NOC(=O)/C1=C\c1ccc(-c2ccc(Cl)cc2Cl)o1	-28.0%	11.6µM*	-62.4*	-10.0%	13µM*	-3.2%
CCCCCCN(C(=O)CCCN1C(=O)NC(c2ccc([N+](=O)[O-])cc2)C(C(=O)OCc2ccccc2)=C1C)C(C)C(=O)NCCCC (configuration not stated)	-10.4%	9.2µM*	-63.4*	-25.7%	11.6µM*	1.2%[56.1 µM]
O=C(Nc1ccc(F)cc1)C(c1cc2ccccc2o1)N1CCN(c2ccncc2)CC1 (configuration not stated)	nt	23.1µM*	?	nt	20.6µM*	nt
Cc1cc(C)nc(/N=C(\N)Nc2ccc(F)c([N+](=O)[O-])c2)n1	-18.4%	?	-92.4*	7.0%	?	2.0%
COc1ccc(CCNC(=O)COC(=O)CSc2ccc([N+](=O)[O-])cc2)cc1OC	11.1%	8.1%	1.5	-4.1%	-0.1%	2.2%
C#CCN(C[C@@H]1[C@@H](OC(=O)NCC2CCCCC2)[C@@H](OC(=O)NCC2CCCCC2)Cn2c(=O)n(CCCCCC)c(=O)n21)S(=O)(=O)c1ccc(C)cc1	-3.4%	6.51µM*	-11.9	-6.3%	?	nt
CCCSc1cc(N2CCCC2)nc(-c2ccccc2)n1	-26.4%	-14.8%	35.9	7.6%	4.0%	0.0%
Cc1ccc2occ(CC(=O)Nc3c(C(=O)Nc4ccc(Cl)cc4)oc4ccccc34)c2c1	-39.2%	?	nt	10.7%	?	-4.9%
O=S(=O)(c1ccccc1)N1CCC2(CCN(C(c3ccccc3)c3ccccc3)CC2)CC1	nt	?	nt	nt	-8.3%	nt
CC12CCC(=O)N1C(C(=O)NCCc1ccc(S(N)(=O)=O)cc1)CS2 (configuration not stated)	5.0%	-4.5%	6.9	4.8%	-0.7%	5.1%
CCCCCCCNC(=O)C1(CC2CC(c3cccc(Br)c3)=NO2)CCN(C(=O)Cc2ccc(F)cc2)CC1 (configuration not stated)	-11.3%	16.4µM*	-58.7*	-0.5%	?	-3.4%
CC(C)CCN1CCc2nc(COc3ccccc3)c3c(c2C1)COC(C)C3 (configuration not stated)	nt	nt	nt	nt	nt	4.8%[21 µM]
O=C1c2[nH]nc(-c3ccccc3O)c2C(c2ccccc2)N1Cc1ccco1 (configuration not stated)	-64.6%	20.6µM*	-25.9	?	23.1µM*	4.1%
COC(=O)c1ccccc1NC(=O)Cn1c(=O)nc(-c2ccccc2)c2cc(Cl)ccc21	-15.1%	-25.1%	nt	1.4%	5.2%	3.8%
Cc1noc(C)c1COc1ccc(C(=O)N2CCN(c3cccc(Cl)c3)CC2)cc1	-5.3%	?	?	-2.7%	?	0.8%
COc1cc(-c2cc3nc(NC4CCCCC4)ccn3n2)cc(OC)c1OC	-23.3%	10.3µM*	8.7	-20.1%	16.4µM*	nt
COc1ccc(-c2cccc(C3CC=CC4C3C(=O)N(Cc3ccccc3)C4c3ccc4ccccc4c3)c2)cc1 (configuration not stated)	2.8%	14.6µM*	43.4	-6.9%	18.4µM*	5.6%
